In PubChem BioAssay (Tox21):
Records with an inconclusive call do not appear. A call without a number means that no potency is given here. Calls of active or inactive are those of the source. Unless noted, calls come from the whole dose curve; as a rule, active = well fitted curve in the direction sought with a large enough effect in the repeat runs; inconclusive = weak or mixed curves; inactive = no such curve, though single readings can be large; an effect the other way counts as inactive or inconclusive.

Experiments:
[1] = qHTS assay to identify small molecule antagonists of the estrogen receptor alpha (ER-alpha) signaling pathway using the BG1 cell line in the presence of 0.1 nM 17-beta-estradiol - cell viability counter screen (AID 1259241); note: nearly all actives have a fitted effect of over 40% in size
Procedure, shortened: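 Live-cell protease activity (CellTiter-Fluor fluorescence, 30 min) was read in the same wells after VM7Luc4E2 cells had been exposed to compounds with 0.1 nM 17beta-estradiol for 22 hr at 37C.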

[2] = qHTS assay to identify small molecule antagonists of the androgen receptor (AR) signaling pathway using the MDA cell line in the presence of 0.5 nM R1881 - cell viability counter screen (AID 1259242); note: nearly all actives have a fitted effect of over 45% in size
Procedure, shortened: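 Counter screen for cytotoxicity run in the same wells as the AR antagonist reporter screen: MDA-kb2 cells were treated 16 hr with test compounds and 0.5 nM R1881, then live-cell protease activity was measured by fluorescence.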

[3] = target: Androgen receptor (Homo sapiens) (UniProt P10275); assay: qHTS assay to identify small molecule antagonists of the androgen receptor (AR) signaling pathway using the MDA cell line in the presence of 0.5 nM R1881 (AID 1259243); note: nearly all actives have a fitted effect of over 50% in size
Chain of Androgen receptor (Homo sapiens) (P10275 whole entry, looked up): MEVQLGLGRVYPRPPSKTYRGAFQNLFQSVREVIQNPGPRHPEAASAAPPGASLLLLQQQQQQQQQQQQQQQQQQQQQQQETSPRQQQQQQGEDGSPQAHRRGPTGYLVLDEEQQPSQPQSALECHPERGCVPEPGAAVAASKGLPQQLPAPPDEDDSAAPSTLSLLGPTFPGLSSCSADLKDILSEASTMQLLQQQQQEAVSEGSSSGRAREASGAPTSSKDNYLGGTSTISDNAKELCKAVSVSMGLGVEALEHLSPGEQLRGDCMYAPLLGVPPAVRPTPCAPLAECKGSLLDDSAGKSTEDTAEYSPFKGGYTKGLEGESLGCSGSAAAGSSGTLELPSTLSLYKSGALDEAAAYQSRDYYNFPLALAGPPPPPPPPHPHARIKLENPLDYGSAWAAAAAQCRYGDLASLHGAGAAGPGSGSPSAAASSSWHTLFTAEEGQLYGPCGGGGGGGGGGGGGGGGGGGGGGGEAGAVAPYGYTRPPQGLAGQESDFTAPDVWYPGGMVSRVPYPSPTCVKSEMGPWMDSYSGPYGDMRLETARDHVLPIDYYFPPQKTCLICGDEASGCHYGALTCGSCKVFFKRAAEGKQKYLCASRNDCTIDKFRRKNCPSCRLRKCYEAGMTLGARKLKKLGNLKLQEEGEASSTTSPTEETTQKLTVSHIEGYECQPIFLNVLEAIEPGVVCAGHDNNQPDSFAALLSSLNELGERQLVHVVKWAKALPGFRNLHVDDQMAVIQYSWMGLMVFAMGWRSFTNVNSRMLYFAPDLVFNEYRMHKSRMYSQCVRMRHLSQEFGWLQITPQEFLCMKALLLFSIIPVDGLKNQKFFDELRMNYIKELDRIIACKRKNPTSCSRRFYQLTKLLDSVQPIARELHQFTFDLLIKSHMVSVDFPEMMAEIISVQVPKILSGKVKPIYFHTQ
Procedure, shortened: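 Luciferase luminescence is the read-out: compounds are tested for suppressing 0.5 nM R1881-driven MMTV reporter activity in MDA-kb2 cells after 16 hr at 37C.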

[4] = target: Estrogen receptor (Homo sapiens) (UniProt P03372); assay: qHTS assay to identify small molecule antagonists of the estrogen receptor alpha (ER-alpha) signaling pathway using the BG1 cell line in the presence of 0.1 nM 17-beta-estradiol (AID 1259244); note: nearly all actives have a fitted effect of over 50% in size
Chain of Estrogen receptor (Homo sapiens) (P03372 whole entry, looked up): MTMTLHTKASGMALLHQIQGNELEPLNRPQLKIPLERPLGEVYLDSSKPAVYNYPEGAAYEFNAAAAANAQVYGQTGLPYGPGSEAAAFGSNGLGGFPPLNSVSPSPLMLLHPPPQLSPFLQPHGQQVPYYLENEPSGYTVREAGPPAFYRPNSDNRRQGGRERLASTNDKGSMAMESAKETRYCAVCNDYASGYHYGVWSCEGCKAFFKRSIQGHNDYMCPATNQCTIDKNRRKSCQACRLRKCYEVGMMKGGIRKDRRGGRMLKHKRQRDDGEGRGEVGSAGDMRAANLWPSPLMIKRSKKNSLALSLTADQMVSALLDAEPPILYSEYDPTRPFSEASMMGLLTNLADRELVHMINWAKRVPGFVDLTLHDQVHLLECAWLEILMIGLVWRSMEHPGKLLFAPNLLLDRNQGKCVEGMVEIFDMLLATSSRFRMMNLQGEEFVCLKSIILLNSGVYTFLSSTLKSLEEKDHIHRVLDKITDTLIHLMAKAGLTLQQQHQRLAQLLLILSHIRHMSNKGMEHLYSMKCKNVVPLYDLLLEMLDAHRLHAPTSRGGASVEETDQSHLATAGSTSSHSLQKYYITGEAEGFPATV
Procedure, shortened: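 Cells: VM7Luc4E2, endogenous ER-alpha, 4x ERE-luc stable. Pre-culture 5 d, phenol red-free, charcoal-stripped FBS. Plated 24 h, compound + E2 0.1 nM final, 22 h 37C/5% CO2. Readout ONE-Glo luminescence.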

[5] = qHTS assay to identify small molecule HDAC inhibitors (AID 1259364); note: top concentration of the series differs between compounds; nearly all actives have a fitted effect of over 45% in size
Procedure, shortened: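 Luminescence from a cell-permeant luminogenic class I/II HDAC substrate reports endogenous deacetylase activity in intact HCT-116 cells treated with compounds for 2 h.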

[6] = qHTS assay to identify small molecule HDAC inhibitors - cell viability counter screen (AID 1259365); note: series mostly up to about 92 µM; nearly all actives have a fitted effect of over 50% in size
Procedure, shortened: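 HCT-116 (wild type), 1,500 cells/well, overnight 37C/5% CO2; compound in DMSO 2hr; CellTiter-Glo 30min RT; luminescence read.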

[7] = qHTS assay to identify small molecule agonists of the sonic hedgehog signaling (Shh) pathway - cell viability counter screen (AID 1259366); note: nearly all actives have a fitted effect of over 50% in size; note: potency is the fitted concentration of half-maximal effect
Procedure, shortened: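 CellTiter-Fluor fluorescence read-out, 1 hr at 37C, added after 23hr compound exposure. Cells: 3T3 Gli1-Luc, an NIH/3T3 clone with stably integrated Gli1-Luc reporter, plated 4hr before compound.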

[8] = qHTS assay to identify small molecule antagonists of the sonic hedgehog signaling (Shh) pathway - cell viability counter screen (AID 1259367); note: nearly all actives have a fitted effect of over 55% in size; note: potency is the fitted concentration of half-maximal effect
Procedure, shortened: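 Using CellTiter-Fluor, viability of Gli1-Luc reporter 3T3 cells is read by fluorescence in the wells used for the Shh luciferase assay. Treatment lasts 23 hr with conditioned medium, then reagent 1 hr at 37C.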

[9] = qHTS assay to identify small molecule agonists of the sonic hedgehog signaling (Shh) pathway (AID 1259368; calls by dose curve;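 note: NIH/3T3-derived 3T3Gli1-Luc cells carrying a stable Gli1-driven firefly luciferase reporter; series mostly up to about 92 µM; nearly all actives have a fitted effect of over 15% in size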)
Procedure, shortened: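 3T3Gli1-Luc (NIH/3T3 clone, stable Gli1-Luc); 4 hr pre-incubation, then cpd in DMSO 24 hr, 37 C/5% CO2; luciferase reagent 30 min RT; luminescence.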

[10] = target: Estrogen receptor beta (Homo sapiens) (UniProt Q92731); assay: qHTS assay to identify small molecule agonists of the estrogen receptor beta (ER-beta) signaling pathway (AID 1259377; active = well fitted activation curve with a large enough effect in the signal ratio in the repeat runs, not every such curve was filed as active; the % refers to the signal ratio)
Chain of Estrogen receptor beta (Homo sapiens) (Q92731 whole entry, looked up): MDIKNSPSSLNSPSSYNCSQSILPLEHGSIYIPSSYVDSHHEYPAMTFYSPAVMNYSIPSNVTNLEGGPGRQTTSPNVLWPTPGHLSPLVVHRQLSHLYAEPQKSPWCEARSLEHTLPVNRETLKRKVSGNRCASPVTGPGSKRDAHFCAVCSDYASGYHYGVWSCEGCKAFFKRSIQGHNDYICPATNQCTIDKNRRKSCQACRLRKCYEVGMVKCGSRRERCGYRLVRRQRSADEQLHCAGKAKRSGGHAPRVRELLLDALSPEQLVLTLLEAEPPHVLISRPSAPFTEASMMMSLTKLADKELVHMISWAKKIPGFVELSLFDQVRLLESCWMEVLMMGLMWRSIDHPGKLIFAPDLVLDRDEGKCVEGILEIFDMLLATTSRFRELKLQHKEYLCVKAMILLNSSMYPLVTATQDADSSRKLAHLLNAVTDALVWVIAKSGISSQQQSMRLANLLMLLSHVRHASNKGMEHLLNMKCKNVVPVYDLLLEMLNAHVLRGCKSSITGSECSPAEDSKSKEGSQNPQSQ
Procedure, shortened: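 Beta-lactamase reporter readout: fluorescence of LiveBLAzer B/G FRET substrate after 2 h at room temperature, following 16 h compound treatment of ER-beta-UAS-bla HEK293T cells at 37C in 2% charcoal-stripped FBS medium.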

[11] = target: Estrogen receptor beta (Homo sapiens) (UniProt Q92731); assay: qHTS assay to identify small molecule antagonists of the estrogen receptor beta (ER-beta) signaling pathway (AID 1259378; active = well fitted inhibition curve with a large enough effect in the signal ratio in the repeat runs, not every such curve was filed as active; the % refers to the signal ratio)
Procedure, shortened: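 Antagonist mode: compounds added to beta-lactamase reporter HEK293T ER-beta-UAS cells stimulated with E2 (1nM final), 16 hr at 37C. LiveBLAzer B/G FRET substrate, 2 hours room temperature, fluorescence read-out.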

[12] = qHTS assay to identify small molecule agonists of the androgen receptor (AR) signaling pathway in the presence of an antagonist - cell viability counter screen (AID 1259379);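 note: MDA-kb2 human breast cancer cells carrying an MMTV luciferase reporter; series mostly up to about 92 µM; nearly all actives have a fitted effect of over 25% in size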
Procedure, shortened: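 Cells: MDA-kb2 (MMTV-luc, AR and GR elements), 3,000/well, 5 hr settle. Added: nilutamide 3.0uM final, then compounds (15 conc.). Incubation: 16 hr, 37C, no CO2. Read-out: CellTiter-Fluor, 1 hr, fluorescence.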

[13] = qHTS assay to identify small molecule agonists of the estrogen receptor beta (ER-beta) signaling pathway - cell viability counter screen (AID 1259380); note: nearly all actives have a fitted effect of over 30% in size
Procedure, shortened: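 HEK293T ER-beta-UAS-bla; 2% CS-FBS; 6 hr pre-plate, 16 hr cpd at 37C/5% CO2; LiveBLAzer read first, then CellTiter-Glo 30 min RT, luminescence.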

[14] = qHTS assay to identify small molecule antagonists of the estrogen receptor beta (ER-beta) signaling pathway - cell viability counter screen (AID 1259382);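 note: HEK293T cells carrying ER-beta-UAS-bla reporter stimulated with estradiol; series mostly up to about 92 µM; nearly all actives have a fitted effect of over 55% in size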
Procedure, shortened: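 Cells: ER-beta-UAS-bla HEK293T, 2,000/well, 2% CS-FBS, 6 hr settle. Cpd + E2 (1nM final), 16 hr, 37C/5% CO2. Bla FRET substrate 2 hr RT, then CellTiter-Glo 30 min RT, luminescence.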

[15] = target: Estrogen receptor (Homo sapiens) (UniProt P03372); assay: qHTS assay to identify small molecule agonists of the estrogen receptor alpha (ER-alpha) signaling pathway in the presence of an antagonist (AID 1259383; calls by dose curve; note: top concentration of the series differs between compounds; nearly all actives have a fitted effect of over 15% in size)
Procedure, shortened: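 VM7Luc4E2, endog. ER-alpha + 4×ERE-luc; charcoal-stripped FBS, phenol red-free, 5 d; 24hr plating; +10.0nM ICI-182,780 (final); cpds 15 conc, 22hr, 37C/5% CO2; ONE-Glo luminescence.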

[16] = qHTS assay to identify small molecule agonists or antagonists of the thyroid stimulating hormone receptor (TSHR) signaling pathway - wild type cell line counter screen (AID 1259384; calls by dose curve)
Procedure, shortened: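 Counter screen in untransfected Hek293: compounds (15-point titration, triplicate) plus phosphodiesterase inhibitor Ro20-1724 added after 18 h plating; 30 min RT. Intracellular cAMP via competitive d2/cryptate immunoassay, 1 h incubation.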

[17] = A CellTox Green Cytotoxicity Assay to monitor cytotoxicity in HepG2 cells - 8 hour (AID 1224890); note: nearly all actives have a fitted effect of over 45% in size
Procedure, shortened: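 Read-out is fluorescence of a cyanine dye excluded from live cells that stains DNA of dead HepG2 cells, with signal proportional to cytotoxicity. Plates were read at 0, 8, 16, 24, 32 and 40 h after compound addition.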

[18] = qHTS assay to identify small molecule phospholipidosis (PLD) inducers (AID 1259344; active = well fitted curve in the direction sought with a large enough effect; an effect the other way counts as inactive or inconclusive; note: potency is the fitted concentration of half-maximal effect)
Procedure, shortened: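 Fluorescent phospholipid staining (LipidTOX Red) measured by automated microscopy in fixed HepG2 cells after 24 h treatment; nuclei counterstained with Hoechst 33342; amiodarone as reference inducer.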

[19] = qHTS assay to identify small molecule antagonists of the sonic hedgehog signaling (Shh) pathway (AID 1259369; calls by dose curve; note: nearly all actives have a fitted effect of over 45% in size)
Procedure, shortened: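 3T3Gli1-Luc, conditioned-medium-stimulated, 24hr cpd, 37C/5% CO2; Gli1-driven firefly Luc luminescence after 30min RT with luciferase reagent. Cells plated 4hr before cpd.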

Row | SMILES | outcome [1] | Potency [2] | Potency [3] | Potency [4] | Potency [5] | outcome [6] | Potency [7] | Potency [8] | outcome [9] | Potency [10] | outcome [11] | Potency [12] | Potency [13] | Potency [14] | Potency [15] | outcome [16] | Potency [17] | Potency [18] | Potency [19]
1 | CC[C@H](N)c1ccccc1 | inactive | inactive | inactive | inactive | inactive | inactive | inactive | inactive | inactive | inactive | inactive | inactive | inactive | inactive | inactive | inactive |  |  | 
2 | Cn1c(CCCC(=O)O)nc2cc(N(CCCl)CCCl)ccc21 |  | inactive |  | inactive | inactive | inactive |  | inactive | inactive | inactive | inactive | inactive | inactive | inactive | inactive | inactive | inactive | inactive | inactive
3 | Cc1ccc(Cl)c(O)c1 |  |  |  | inactive | inactive | inactive | inactive | inactive | inactive |  |  | inactive | inactive | inactive | inactive | inactive | inactive | inactive | 
4 | N#CN |  | inactive |  | inactive | inactive | inactive |  | inactive | inactive | inactive | inactive | inactive | inactive | inactive | inactive |  | inactive | inactive | inactive
5 | O=C(Cl)c1ccccc1 |  | inactive |  | inactive | inactive | inactive |  | inactive | inactive |  |  | inactive | inactive | inactive | inactive | inactive | inactive |  | inactive
6 | C=C1C[C@@H]2[C@H](CC[C@]3(C)C(=O)CC[C@@H]23)[C@@]2(C)C=CC(=O)C=C12 | inactive | inactive |  | inactive | inactive | inactive | inactive | inactive | inactive | inactive | inactive | inactive | inactive | inactive | inactive |  |  | inactive | 
7 | CC(C)(C)C(=O)Cl |  | inactive |  | inactive | inactive | inactive | inactive | inactive | inactive | inactive | inactive | inactive | inactive | inactive | inactive | inactive | inactive |  | inactive
8 | CCC(=O)OC1(c2ccccc2)CCN(C)CC1 |  | inactive |  |  | inactive | inactive | inactive | inactive | inactive |  |  | inactive | inactive | inactive |  | inactive | inactive | inactive | 
9 | O=[N+]([O-])c1cccc(CCl)c1 |  |  |  |  | inactive | inactive | inactive | inactive | inactive |  |  | inactive | inactive | inactive |  |  | inactive |  | inactive
10 | C=CCCC#N |  |  |  | inactive | inactive | inactive | inactive | inactive | inactive | inactive | inactive | inactive | inactive | inactive | inactive | inactive | inactive |  | inactive
11 | C=C(Cl)CSC(=S)N(CC)CC |  |  |  |  | inactive | inactive | inactive | inactive | inactive | inactive | inactive | inactive | inactive | inactive |  |  | inactive |  | 
12 | NC(=O)OCCCc1ccccc1 |  | inactive |  | inactive | inactive | inactive |  | inactive | inactive | inactive | inactive | inactive | inactive | inactive | inactive | inactive | inactive | inactive | inactive
13 | CCC(C)C(C)(COC(N)=O)COC(N)=O (centres undefined) |  |  |  | inactive | inactive | inactive | inactive | inactive | inactive | inactive | inactive | inactive | inactive | inactive | inactive |  | inactive |  | 
14 | N[C@@H](Cc1ccc(Oc2cc(I)c(O)c(I)c2)c(I)c1)C(=O)O |  | inactive |  |  | inactive | inactive |  | inactive | inactive | inactive | inactive | inactive | inactive | inactive | inactive |  | inactive | inactive | inactive
15 | O=C(O)c1c(Cl)ccc2cc(Cl)cnc12 |  | inactive |  | inactive | inactive | inactive | inactive | inactive | inactive | inactive | inactive | inactive | inactive | inactive | inactive | inactive | inactive |  | inactive
16 | NC1(c2ccccc2)CCCCC1 |  | inactive |  | inactive | inactive | inactive | 30.4 µM (active) | 27.1 µM (active) | inactive | inactive |  | inactive | inactive | inactive | inactive | inactive | inactive | 8.91 µM (active) | inactive
17 | CCOC(=O)CCl |  | inactive |  | inactive | inactive | inactive | inactive | inactive | inactive | inactive | inactive | inactive | inactive | inactive | inactive | inactive | inactive |  | 
18 | CC(C)[N+](C)(CCC(C(N)=O)(c1ccccc1)c1ccccc1)C(C)C |  | inactive |  | inactive | inactive | inactive | inactive | inactive | inactive | inactive | inactive | inactive | inactive | inactive | inactive | inactive | inactive | inactive | inactive
